Bioassay records from PubChem.
In the library only some 0.5% were active in any assay of this set; here they are far more common.
TCR act = Activators of T cell receptors: qHTS campaign. 330,000 tested, under 10 active. Potency, µM (titrated, usually from 9.22 µM), inactives show top-dose activation of IL-2 secretion, hits mostly activators. primary human leukocytes, anti-CD3, IL-2 HTRF, 48 h; also: % of control where 0% means no effect
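TCR engagement came from a-CD3 beads alone, with compounds added to primary human leukocytes for 48 hr. Secreted IL-2 bridged europium cryptate- and d2-labelled anti-IL-2 antibodies, giving FRET emission at 665nm after 320nm excitation.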
CCT modulator = High-Throughput Screening for Modulators of Cytosolic Chaperonin Activity; activity change, % (no concentration beside the values), hits read low; purified chaperonin ATPase assay, HTRF ADP detection, 30 min; hit rate 0.3% among 360,000; in the data active = activity change below about -30%; also: % is scaled to controls: 0 for no effect and ±100 for the full control effect
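Enzyme 40 or 20 nM (batch-dependent) in Tris pH 7.4/KCl/MgCl2/DTT; cpd 76 uM single point; ATP 10 uM; 30 min 37 °C; Transcreener ADP HTRF detection, 30 min RT; ratio 665/615.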
MmCpn inh = Inhibitors of TCP-1 ring complex (TRiC) of Methanococcus maripaludis (MmCpn): qHTS | hit rate 0.031% among 330,000 | purified Mm-Cpn ATPase, ADP Transcreener TR-FRET | Chaperonin Mm-Cpn (Methanococcus maripaludis) | AID 504842, 2011 | Potency, µM (titrated, usually from 76.9 µM), without a hit: at the top dose activity, negative = inhibition, hits mostly inhibitors; also: potency is read from the fitted curve at half-maximal effect; % is scaled to controls: 0 for no effect and ±100 for the full control effect; nearly all actives have a fitted effect of over 80% in size
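Purified archaeal chaperonin (25 nM final) was preincubated with compound for 10 min at 37°C, then ATP (10 uM final) was added for 30 min at 37°C in Tris pH 7.4/KCl/MgCl2/DTT buffer. ADP was quantified by HTRF Transcreener TR-FRET.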
B2AR arrestin = qHTS assay of beta-arrestin-biased ligands of beta2-adrenergic receptor. beta-arrestin recruitment to beta2AR, cell-based reporter. Potency, µM (highest dose often 46.1 µM), inactives show at the highest dose activation, usual class: activators. Beta-2 adrenergic receptor (Homo sapiens), P07550. hit rate 0.02% among 330,000. AID 492947, 2010;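 also: potency is read from the fitted curve at half-maximal effect; 0% = DMSO controls and full agonism = EC100 isoproterenol or metaproterenol; nearly all actives have a fitted effect of over 65% in size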
Target sequence (P07550 whole entry, looked up): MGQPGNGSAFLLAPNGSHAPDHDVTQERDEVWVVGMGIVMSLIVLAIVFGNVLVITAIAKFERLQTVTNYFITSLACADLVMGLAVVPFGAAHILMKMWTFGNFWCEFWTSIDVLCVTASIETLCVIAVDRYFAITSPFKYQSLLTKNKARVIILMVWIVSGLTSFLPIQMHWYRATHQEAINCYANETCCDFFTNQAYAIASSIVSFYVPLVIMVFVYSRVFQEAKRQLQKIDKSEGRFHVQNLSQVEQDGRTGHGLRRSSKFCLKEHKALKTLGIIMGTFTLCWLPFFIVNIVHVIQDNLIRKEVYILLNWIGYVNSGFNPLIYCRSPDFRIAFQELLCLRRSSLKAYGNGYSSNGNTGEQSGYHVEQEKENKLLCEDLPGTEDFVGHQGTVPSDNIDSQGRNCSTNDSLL
TSHR antag = Antagonists of the Thyroid Stimulating Hormone Receptor: HTS campaign; Thyrotropin receptor (Homo sapiens), P16473; TSHR-expressing cells, TSH-stimulated cAMP HTRF, 2 h; hits give low values; activity change, negative = inhibition, % at 11.5 µM; hit rate 0.2% among 330,000;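 active = activity change below a set negative limit, meaning inhibition stronger than a set level, cut at about -70% in these data; inconclusive = activity change between two set negative limits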; also: % is scaled to controls: 0 for no effect and ±100 for the full control effect
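Freshly harvested TSHR cells receive pin-tooled compound, then EC80 TSH at 4nM final. After 2 hours at 37 deg C, antibody in lysis buffer and cAMP-d2 are added; 30 minutes at ambient temperature precede the HTRF read.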
* = called active by the depositor; ? = inconclusive; . = no result given; [ ] = another dose, or the depositor's remark. Unless noted, calls follow the shape of the dose curve; as a rule, active = well fitted curve in the direction sought with a large enough effect; inconclusive = small, poorly fitted or top-dose-only effect, or another doubt; inactive = no such curve, though single readings can be large; an effect the other way counts as inactive or inconclusive.

SMILES	TCR act	CCT modulator	MmCpn inh	B2AR arrestin	TSHR antag
COc1cc2[nH]c(C(=O)Nc3ccc(F)cc3)cc2c(OC)c1OC	.	.	-0.1%	0.5%	-77.7*
C/C(=N\Nc1ccc(Cl)c(C(=O)O)c1)c1ccc2c(c1)OCO2	-3.4%	-54.6*	-1.7%	0.1%	25.9
CC(C)C[C@H](NC(=O)c1nc[nH]c1C(=O)N(C)Cc1ccccc1)C(=O)OCc1ccccc1	0.2%	-0.4	.	0.3%	-15.8
CC1(C(=O)NS(=O)(=O)c2cccc(C#N)c2)CCN1C(=O)C1CCCCC1 (configuration not stated)	.	0.5	.	.	.
O=C(Nc1ccncc1)c1cn(-c2ccccc2)nc1-c1cccs1	-2.7%	-0.5	-21.8%	-0.6%	-75.5*
CCc1ccc(NC(=O)C2CCCN(S(=O)(=O)c3cnc[nH]3)C2)cc1 (configuration not stated)	-4.4%	-74.3*	-3.1%	0.1%	-8.8
CSCCC(NS(=O)(=O)c1ccc2ccccc2c1)C(=O)OCC(=O)c1ccc(C(C)C)cc1 (configuration not stated)	-0.3%[46.1 µM]	-3.0	-5.3%	-0.4%	13.6
O=C1NC(Cc2c[nH]c3ccccc23)C(=O)N1Cc1ccccc1 (configuration not stated)	-9.7%	0.8	1.1%	-1.5%	-10.2
CC1(C(=O)NS(C)(=O)=O)CCN1C(=O)CC(c1ccccc1)c1ccccc1 (configuration not stated)	.	-1.4	.	.	.
CCOC(=O)c1c(CN2CCOCC2)oc2ccc(OC(C)=O)cc12	.	-0.3	1.0%	-0.3%	-0.7
CCc1cc2cccc(C)c2nc1SCC(=O)Nc1nonc1C	-3.9%	-2.9	?	0.1%	-21.5
O=C(CN1C(=O)CCSc2ccccc21)NC1CCCCC1	-3.4%	-35.7*	-0.7%	-0.1%	0.0
Fc1ccc(-n2c(Cn3nnc4ccccc43)n[nH]c2=S)cc1	16.7%	-2.8	-1.3%	0.2%	0.7
COc1ccc(CNC(=S)NNC(=O)c2cc3ccccc3o2)cc1	-2.6%	-3.7	-0.6%	0.2%	-7.3
Cc1ccc(S(=O)(=O)CC(C)N2CCOCC2)c(S(=O)(=O)CC(C)N2CCOCC2)c1 (configuration not stated)	2.8%	-41.3*	-1.8%	-0.3%	-1.3
C=C1CCC2C(C)(C)[C@@H](O)CC[C@@]2(C)[C@@H]1COc1ccc2ccc(=O)oc2c1 (some centres not stated)	-2.8%	-2.9	1.7%	0.2%	-75.7*
c1ccc(-c2nc3ccccn3c2NC2CCCC2)nc1	-8.1%	-1.2	-4.3%	-0.4%	9.8
CC(C)NC(=O)NC(=O)CSc1nnc(COc2ccccc2Cl)o1	3.3%	-1.7	-0.4%	-0.2%	10.0
Cc1cc(C)n(-c2nc(NC(C)(C)C)nc(NC(C)(C)C)n2)n1	4.8%	-0.8	3.7%	?	-11.2
CC(O)(c1cccc(F)c1)c1nc(-c2ccncc2)cs1 (configuration not stated)	.	-30.9*	.	.	.
Cc1cccc(Nc2nnc(SCC(=O)c3ccc(Br)s3)s2)c1C	9.3%[46.1 µM]	1.9	39.8µM*	0.4%	-3.2
COc1ccc2cc3cc(C(=O)NCc4cccnc4)oc3nc2c1	3.3%	-67.9*	-1.6%	-0.2%	-9.0
CCC(=O)N1CCN(c2ccc(NC(=O)c3cc4ccccc4o3)cc2Cl)CC1	-5.5%	-3.1	-4.5%	-0.1%	-36.1
O=C(Nc1cccc(S(=O)(=O)N2CCCCC2)c1)c1ccc2c(=O)n3c(nc2c1)CCCCC3	0.1%[46.1 µM]	-4.8	-3.1%	-0.4%	-77.4*
O=S(=O)(c1ccccc1)N1CCN(c2ncnc3sc(-c4ccccc4)cc23)CC1	-3.2%	0.1	-0.1%	-0.4%	-5.3
CC(=O)c1sc(NC(=O)C2(F)C(F)(F)C(F)(F)C(F)(F)C(F)(F)C2(F)F)nc1C	0.8%	-0.5	1.3%	-0.2%	-75.5*
Cc1ccccc1C(=O)NCC(c1ccco1)N1CCc2ccccc2C1 (configuration not stated)	0.0%	-1.8	39.8µM*	-0.1%	-5.6
Cc1nn(CC(C)C)c(Cl)c1C(=O)NCC(C)(C)N1CCOCC1	.	-33.9*	.	.	.
